# Test results reported in ChEMBL document CHEMBL1961873, “Compounds: GSK PKIS; Assays: Nanosyn kinase panel” (2012).
# Columns and labels:
# [1] = target: Mitogen-activated protein kinase kinase kinase kinase 4 (Homo sapiens) (UniProt O95819); conditions: at 1 µM;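 further: reported figure is an averaged inhibition value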
# [2] = target: Dual specificity mitogen-activated protein kinase kinase 1 (Homo sapiens) (UniProt Q02750); conditions: at 0.1 µM
# [3] = target: Dual specificity mitogen-activated protein kinase kinase 1 (Homo sapiens) (UniProt Q02750); conditions: at 1 µM
# [4] = target: Misshapen-like kinase 1 (Homo sapiens) (UniProt Q8N4C8); conditions: at 0.1 µM
# Sequence of Misshapen-like kinase 1 (Homo sapiens) (Q8N4C8 whole entry, looked up): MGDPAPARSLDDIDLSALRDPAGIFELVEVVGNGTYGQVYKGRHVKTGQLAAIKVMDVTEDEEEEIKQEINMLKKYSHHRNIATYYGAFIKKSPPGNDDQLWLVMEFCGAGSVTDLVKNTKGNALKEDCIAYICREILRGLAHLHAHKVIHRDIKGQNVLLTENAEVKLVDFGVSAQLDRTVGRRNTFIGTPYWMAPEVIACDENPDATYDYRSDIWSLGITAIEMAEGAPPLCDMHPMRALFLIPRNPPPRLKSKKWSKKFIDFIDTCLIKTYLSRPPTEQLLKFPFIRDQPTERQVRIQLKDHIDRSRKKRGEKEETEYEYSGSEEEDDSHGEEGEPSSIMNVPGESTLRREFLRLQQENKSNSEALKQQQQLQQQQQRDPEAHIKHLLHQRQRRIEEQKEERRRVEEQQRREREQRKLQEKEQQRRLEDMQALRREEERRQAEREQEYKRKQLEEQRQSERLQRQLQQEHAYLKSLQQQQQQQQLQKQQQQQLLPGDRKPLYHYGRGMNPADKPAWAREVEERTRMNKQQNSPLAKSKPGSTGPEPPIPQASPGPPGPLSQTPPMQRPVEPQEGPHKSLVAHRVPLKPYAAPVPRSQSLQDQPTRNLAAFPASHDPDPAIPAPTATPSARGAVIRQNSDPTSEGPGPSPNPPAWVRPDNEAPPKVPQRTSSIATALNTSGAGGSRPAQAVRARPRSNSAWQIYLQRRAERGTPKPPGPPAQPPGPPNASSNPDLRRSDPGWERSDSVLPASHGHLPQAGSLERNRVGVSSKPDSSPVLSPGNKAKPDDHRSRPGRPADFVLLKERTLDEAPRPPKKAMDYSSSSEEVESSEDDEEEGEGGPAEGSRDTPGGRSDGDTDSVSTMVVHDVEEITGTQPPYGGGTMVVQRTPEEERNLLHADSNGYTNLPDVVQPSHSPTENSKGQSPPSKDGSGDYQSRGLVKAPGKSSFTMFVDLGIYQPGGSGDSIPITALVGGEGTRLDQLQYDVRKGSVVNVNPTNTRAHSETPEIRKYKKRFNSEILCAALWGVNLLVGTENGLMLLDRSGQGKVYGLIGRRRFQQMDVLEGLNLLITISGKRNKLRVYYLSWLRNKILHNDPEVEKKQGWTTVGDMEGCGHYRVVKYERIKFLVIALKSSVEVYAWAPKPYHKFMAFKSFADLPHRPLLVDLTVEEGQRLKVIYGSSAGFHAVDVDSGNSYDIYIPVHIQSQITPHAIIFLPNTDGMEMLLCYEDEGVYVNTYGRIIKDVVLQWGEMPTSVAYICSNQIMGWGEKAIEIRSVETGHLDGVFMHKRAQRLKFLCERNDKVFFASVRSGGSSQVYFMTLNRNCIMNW
# [5] = target: Misshapen-like kinase 1 (Homo sapiens) (UniProt Q8N4C8); conditions: at 1 µM
# [6] = target: T1, Serine/threonine-protein kinase 4 (Homo sapiens) (UniProt Q13043); conditions: at 0.1 µM
# T1 sequence (whole entry): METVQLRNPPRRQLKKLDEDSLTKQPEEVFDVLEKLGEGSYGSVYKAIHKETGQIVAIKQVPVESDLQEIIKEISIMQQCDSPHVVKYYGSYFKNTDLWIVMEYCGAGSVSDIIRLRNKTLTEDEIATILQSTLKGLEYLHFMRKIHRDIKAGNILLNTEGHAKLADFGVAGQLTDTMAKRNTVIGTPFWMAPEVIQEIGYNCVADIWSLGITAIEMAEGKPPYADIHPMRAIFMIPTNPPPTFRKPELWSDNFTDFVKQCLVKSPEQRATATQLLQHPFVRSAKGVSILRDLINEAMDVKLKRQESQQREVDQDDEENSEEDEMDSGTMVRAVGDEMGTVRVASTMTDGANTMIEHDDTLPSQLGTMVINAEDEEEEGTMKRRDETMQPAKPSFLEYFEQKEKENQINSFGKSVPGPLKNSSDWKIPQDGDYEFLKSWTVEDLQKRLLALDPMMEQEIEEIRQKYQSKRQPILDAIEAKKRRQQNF
# [7] = target: T1, Serine/threonine-protein kinase 4 (Homo sapiens); conditions: at 1 µM
# [8] = target: T2, Serine/threonine-protein kinase 3 (Homo sapiens) (UniProt Q13188); conditions: at 0.1 µM
# T2 sequence (whole entry): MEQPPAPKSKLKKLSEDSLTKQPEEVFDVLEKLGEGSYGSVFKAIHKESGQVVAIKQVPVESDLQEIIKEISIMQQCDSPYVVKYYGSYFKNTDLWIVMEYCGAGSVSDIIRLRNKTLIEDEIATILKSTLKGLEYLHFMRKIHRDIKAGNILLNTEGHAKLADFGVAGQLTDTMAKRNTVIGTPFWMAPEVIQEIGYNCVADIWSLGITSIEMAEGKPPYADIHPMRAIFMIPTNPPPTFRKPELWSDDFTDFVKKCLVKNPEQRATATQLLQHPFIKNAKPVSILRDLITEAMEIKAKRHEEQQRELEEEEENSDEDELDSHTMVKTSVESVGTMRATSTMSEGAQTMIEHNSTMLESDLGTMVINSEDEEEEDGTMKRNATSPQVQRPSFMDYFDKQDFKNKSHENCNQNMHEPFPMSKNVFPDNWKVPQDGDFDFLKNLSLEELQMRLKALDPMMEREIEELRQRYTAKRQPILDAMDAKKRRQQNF
# [9] = target: T2, Serine/threonine-protein kinase 3 (Homo sapiens); conditions: at 1 µM
# [10] = target: Serine/threonine-protein kinase 26 (Homo sapiens) (UniProt Q9P289); conditions: at 0.1 µM
# Sequence of Serine/threonine-protein kinase 26 (Homo sapiens) (Q9P289 2-416 limits assumed): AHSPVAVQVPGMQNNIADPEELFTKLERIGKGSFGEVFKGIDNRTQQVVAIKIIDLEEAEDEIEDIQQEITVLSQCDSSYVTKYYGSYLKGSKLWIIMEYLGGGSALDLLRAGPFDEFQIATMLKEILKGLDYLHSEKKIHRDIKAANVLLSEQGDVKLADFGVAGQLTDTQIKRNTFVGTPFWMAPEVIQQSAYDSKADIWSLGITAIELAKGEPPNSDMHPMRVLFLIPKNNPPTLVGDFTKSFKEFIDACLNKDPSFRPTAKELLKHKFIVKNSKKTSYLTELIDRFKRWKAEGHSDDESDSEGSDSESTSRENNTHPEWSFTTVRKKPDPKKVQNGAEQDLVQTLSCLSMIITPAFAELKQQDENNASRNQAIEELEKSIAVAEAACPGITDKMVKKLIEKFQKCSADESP
# [11] = target: Serine/threonine-protein kinase 26 (Homo sapiens) (UniProt Q9P289); conditions: at 1 µM
# [12] = target: Serine/threonine-protein kinase PAK 1 (Homo sapiens) (UniProt Q13153); conditions: at 0.1 µM
# Sequence of Serine/threonine-protein kinase PAK 1 (Homo sapiens) (Q13153 whole entry): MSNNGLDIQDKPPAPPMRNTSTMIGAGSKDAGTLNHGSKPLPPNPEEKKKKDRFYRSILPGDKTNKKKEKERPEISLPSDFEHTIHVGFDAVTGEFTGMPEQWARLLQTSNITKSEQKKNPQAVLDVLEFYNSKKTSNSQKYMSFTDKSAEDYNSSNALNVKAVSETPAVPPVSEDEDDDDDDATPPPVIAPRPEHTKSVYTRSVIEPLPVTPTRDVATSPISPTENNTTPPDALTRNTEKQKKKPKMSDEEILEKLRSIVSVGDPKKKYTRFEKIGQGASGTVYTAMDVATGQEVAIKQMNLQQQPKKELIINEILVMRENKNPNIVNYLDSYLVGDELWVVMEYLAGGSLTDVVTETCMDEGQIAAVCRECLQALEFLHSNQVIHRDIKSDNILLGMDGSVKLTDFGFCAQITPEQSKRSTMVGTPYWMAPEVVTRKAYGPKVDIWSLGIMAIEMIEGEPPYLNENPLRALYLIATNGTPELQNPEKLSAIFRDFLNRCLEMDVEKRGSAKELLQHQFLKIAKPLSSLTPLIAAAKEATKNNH
# [13] = target: Serine/threonine-protein kinase PAK 1 (Homo sapiens) (UniProt Q13153); conditions: at 1 µM
# [14] = target: Serine/threonine-protein kinase PAK 2 (Homo sapiens) (UniProt Q13177); conditions: at 0.1 µM
# [15] = target: Serine/threonine-protein kinase PAK 2 (Homo sapiens) (UniProt Q13177); conditions: at 1 µM
# [16] = target: Serine/threonine-protein kinase PAK 3 (Homo sapiens) (UniProt O75914); conditions: at 0.1 µM
# Sequence of Serine/threonine-protein kinase PAK 3 (Homo sapiens) (O75914 whole entry, looked up): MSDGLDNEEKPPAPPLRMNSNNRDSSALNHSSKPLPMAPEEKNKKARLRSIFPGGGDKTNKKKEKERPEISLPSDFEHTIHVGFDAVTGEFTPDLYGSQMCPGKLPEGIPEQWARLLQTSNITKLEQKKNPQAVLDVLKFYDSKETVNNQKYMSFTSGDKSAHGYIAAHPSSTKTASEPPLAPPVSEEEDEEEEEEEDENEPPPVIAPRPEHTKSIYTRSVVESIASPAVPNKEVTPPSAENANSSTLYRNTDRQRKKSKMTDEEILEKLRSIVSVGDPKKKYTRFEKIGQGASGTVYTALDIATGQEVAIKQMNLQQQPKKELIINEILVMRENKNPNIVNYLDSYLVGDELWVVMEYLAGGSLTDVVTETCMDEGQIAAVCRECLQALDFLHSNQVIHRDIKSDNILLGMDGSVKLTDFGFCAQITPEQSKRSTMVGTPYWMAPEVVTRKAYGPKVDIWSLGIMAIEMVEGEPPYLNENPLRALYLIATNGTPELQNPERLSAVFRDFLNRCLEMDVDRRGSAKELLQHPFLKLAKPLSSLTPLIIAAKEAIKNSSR
# [17] = target: Serine/threonine-protein kinase PAK 3 (Homo sapiens) (UniProt O75914); conditions: at 1 µM
# [18] = target: Serine/threonine-protein kinase PAK 5 (Homo sapiens) (UniProt Q9P286); conditions: at 0.1 µM
# Sequence of Serine/threonine-protein kinase PAK 5 (Homo sapiens) (Q9P286 whole entry, looked up): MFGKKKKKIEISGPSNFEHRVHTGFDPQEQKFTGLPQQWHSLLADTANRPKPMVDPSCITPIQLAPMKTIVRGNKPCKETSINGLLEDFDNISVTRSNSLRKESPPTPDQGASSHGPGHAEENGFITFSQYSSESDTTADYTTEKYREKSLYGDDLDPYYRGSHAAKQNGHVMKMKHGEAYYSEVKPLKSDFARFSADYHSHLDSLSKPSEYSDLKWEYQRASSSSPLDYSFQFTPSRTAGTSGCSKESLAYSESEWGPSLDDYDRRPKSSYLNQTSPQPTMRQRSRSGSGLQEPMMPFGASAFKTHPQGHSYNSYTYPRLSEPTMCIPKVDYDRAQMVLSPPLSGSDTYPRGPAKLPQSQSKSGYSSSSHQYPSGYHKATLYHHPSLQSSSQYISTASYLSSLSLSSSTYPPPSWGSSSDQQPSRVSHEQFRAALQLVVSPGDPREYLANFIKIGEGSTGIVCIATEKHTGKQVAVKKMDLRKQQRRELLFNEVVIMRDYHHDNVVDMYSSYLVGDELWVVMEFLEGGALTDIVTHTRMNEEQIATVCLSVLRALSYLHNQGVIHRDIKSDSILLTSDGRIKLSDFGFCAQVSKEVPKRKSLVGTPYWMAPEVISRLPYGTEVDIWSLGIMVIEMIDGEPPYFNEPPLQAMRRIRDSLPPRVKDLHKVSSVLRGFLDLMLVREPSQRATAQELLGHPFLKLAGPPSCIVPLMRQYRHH
# [19] = target: Serine/threonine-protein kinase PAK 5 (Homo sapiens) (UniProt Q9P286); conditions: at 1 µM
# [20] = target: Serine/threonine-protein kinase PAK 6 (Homo sapiens) (UniProt Q9NQU5); conditions: at 0.1 µM;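 further: mean PAK6 inhibition reported from the GSK PKIS screen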
# Sequence of Mitogen-activated protein kinase kinase kinase kinase 4 (Homo sapiens) (O95819 2-1239 limits assumed): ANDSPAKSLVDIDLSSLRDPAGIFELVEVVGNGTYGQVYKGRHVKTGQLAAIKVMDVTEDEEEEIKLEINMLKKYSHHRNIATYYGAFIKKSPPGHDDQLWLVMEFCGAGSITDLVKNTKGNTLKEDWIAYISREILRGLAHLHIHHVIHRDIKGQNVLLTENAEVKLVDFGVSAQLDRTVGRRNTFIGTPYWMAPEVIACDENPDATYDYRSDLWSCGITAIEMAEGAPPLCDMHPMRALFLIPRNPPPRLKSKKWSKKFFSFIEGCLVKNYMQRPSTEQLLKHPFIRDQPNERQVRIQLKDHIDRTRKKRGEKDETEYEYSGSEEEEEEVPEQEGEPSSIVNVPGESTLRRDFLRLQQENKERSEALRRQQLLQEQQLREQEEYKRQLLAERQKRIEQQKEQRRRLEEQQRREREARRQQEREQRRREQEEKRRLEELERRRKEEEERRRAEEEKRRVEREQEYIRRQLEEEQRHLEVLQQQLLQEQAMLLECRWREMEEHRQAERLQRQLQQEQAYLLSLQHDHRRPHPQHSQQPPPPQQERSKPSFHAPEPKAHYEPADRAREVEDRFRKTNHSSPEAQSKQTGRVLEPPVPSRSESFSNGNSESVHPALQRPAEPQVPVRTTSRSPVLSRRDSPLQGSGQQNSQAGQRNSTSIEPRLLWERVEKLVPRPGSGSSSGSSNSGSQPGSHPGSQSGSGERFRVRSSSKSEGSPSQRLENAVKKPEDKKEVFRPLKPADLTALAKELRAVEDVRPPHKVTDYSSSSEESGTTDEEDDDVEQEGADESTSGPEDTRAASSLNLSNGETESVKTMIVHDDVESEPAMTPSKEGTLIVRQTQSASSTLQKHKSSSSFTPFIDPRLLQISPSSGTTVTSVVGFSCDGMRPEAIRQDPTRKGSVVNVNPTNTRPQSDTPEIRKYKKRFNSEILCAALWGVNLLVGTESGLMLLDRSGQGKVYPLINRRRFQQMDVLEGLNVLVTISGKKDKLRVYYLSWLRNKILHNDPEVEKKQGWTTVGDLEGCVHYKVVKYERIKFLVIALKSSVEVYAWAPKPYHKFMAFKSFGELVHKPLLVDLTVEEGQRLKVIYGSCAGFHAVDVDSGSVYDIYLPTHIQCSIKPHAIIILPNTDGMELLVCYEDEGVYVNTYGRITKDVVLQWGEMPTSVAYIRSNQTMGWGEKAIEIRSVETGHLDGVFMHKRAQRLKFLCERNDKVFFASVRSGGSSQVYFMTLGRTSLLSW
SMILES,inhibition [1],inhibition [2],inhibition [3],inhibition [4],inhibition [5],inhibition [6],inhibition [7],inhibition [8],inhibition [9],inhibition [10],inhibition [11],inhibition [12],inhibition [13],inhibition [14],inhibition [15],inhibition [16],inhibition [17],inhibition [18],inhibition [19],inhibition [20]
COc1ccc2ncnc(Nc3ccc(OCc4ccccc4)cc3)c2c1,7.18%,3.95%,2.41%,3.65%,4.24%,1.92%,4.04%,1.62%,3.92%,-1.91%,-1.42%,0.31%,3.44%,-0.61%,0.47%,2.33%,2.78%,-6.57%,-2.45%,-7.36%
CN(C)CCCn1c(-c2nonc2N)nc2cnccc21,6.52%,4.6%,3.75%,5.65%,6.29%,4.23%,4.03%,3.78%,4.52%,-1.82%,-1.75%,6.36%,9.52%,1.48%,2.17%,4.61%,5.23%,,-5.06%,7.58%
CS(=O)(=O)Nc1cccc(-c2ccc3c(NC(=O)C4CC4)n[nH]c3c2)c1,6.35%,0.37%,0.96%,1.34%,6.69%,3.33%,4.09%,3.45%,4.09%,-3.32%,1.22%,2.69%,3.3%,0.99%,0.37%,0.48%,1.23%,,,-7.16%
CCn1c(-c2nonc2N)nc2ccc(F)cc21,9.77%,9.94%,7.03%,6.88%,9.59%,5.88%,5.97%,6.38%,6.55%,-1.73%,3.36%,12%,11.2%,3.1%,3.8%,7.78%,6.52%,-1.6%,,2.06%
Nc1ccc(C#Cc2cncnc2Nc2ccc(OCc3cccc(F)c3)c(Cl)c2)cc1,0.49%,2.6%,3.23%,3.73%,1.66%,2.07%,2.02%,3.2%,4.05%,-0.87%,-2.17%,0.57%,1.46%,0.83%,0.22%,3.57%,2.79%,0.61%,2.79%,-4.23%
COc1cc(/C=N/Nc2ncnc3c2cnn3C(C)C)ccc1O,21.4%,2.16%,1.21%,6.6%,19.1%,1.8%,7.78%,1.29%,8.02%,0.35%,3.49%,3.62%,2.53%,-0.56%,-0.45%,-3.86%,1.26%,,4.69%,-0.32%
COC(=O)c1cncc(/C=C/c2c(C)cc(O)cc2C)c1,18.8%,4.72%,4.21%,5.24%,14.9%,7.04%,9.84%,7.02%,9.92%,-1.08%,-1.43%,4.61%,0.91%,2.48%,0.99%,4.48%,4.33%,9.23%,2.77%,1.5%
